These results are taken from the supplement of paper PMC8728848.

Common to all, as to assay: glycan array binding signal (z-score within array); higher = stronger binding
Common to all, as to conditions: glycan notation: IUPAC condensed, linker removed

Experiment [1] deals with Neu5Ac(a2-3)Gal(b1-4)[Fuc(a1-3)]GlcNAc(b1-3)Gal(b1-4)GlcNAc. The method, boiled down: (§1)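 From the Consortium for Functional Glycomics database, 3228 arrays were curated, keeping only those whose protein sequence was available. Binding is given as a within-array Z-score averaged across arrays sharing a protein sequence and across linkers. Negative Z-scores can be read as non-binding.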

Another experiment deals with Neu5Ac(a2-3)Gal(b1-4)Glc. Summed up:
as §1

Experiment [2] deals with Neu5Ac(a2-3)Gal(b1-4)[Fuc(a1-3)]GlcNAc. The method, boiled down: as §1
The test system of experiment [3] is Neu5Ac(a2-3)Gal(b1-4)[Fuc(a1-3)]GlcNAc(b1-6)[Neu5Ac(a2-3)Gal(b1-3)]GalNAc. The method, boiled down:
as §1

Experiment [4] has as its system Neu5Ac(a2-3)Gal(b1-4)[Fuc(a1-3)]GlcNAc(b1-3)GalNAc. The method, boiled down:
as §1

The test system of experiment [5] is Neu5Ac(a2-3)Gal(b1-4)[Fuc(a1-3)]GlcNAc(b1-3)Gal(b1-4)[Fuc(a1-3)]GlcNAc(b1-3)Gal(b1-4)Glc. Summed up:
as §1

Experiment [6] relates to Neu5Ac(a2-3)Gal(b1-4)[Fuc(a1-3)]GlcNAc6S(b1-3)Gal(b1-4)Glc. Summed up: as §1
For experiment [7], the system named is Neu5Ac(a2-3)Gal(b1-4)GlcNAc. Summed up: as §1
Experiment [8] concerns Neu5Ac(a2-3)Gal(b1-4)[Fuc(a1-3)]GlcNAc(b1-3)Gal(b1-4)[Fuc(a1-3)]GlcNAc(b1-3)Gal(b1-4)[Fuc(a1-3)]GlcNAc. The method, boiled down: as §1
For experiment [9], the system named is Neu5Ac(a2-3)Gal(b1-4)[Fuc(a1-3)]GlcNAc(b1-6)[Gal(b1-3)]GalNAc. The method, boiled down: as §1

Shown is part of a subset that was picked to be rich in the strongest signals.

Take LcI (Legionella pneumophila): the “glycan array binding signal (z-score)” value in experiment [1] is 0.401. Regarding MIC3-MAR1b (Eimeria tenella), B6VCV4, the figures for the “glycan array binding signal (z-score)” value (with Neu5Ac(a2-3)Gal(b1-4)Glc; in [2]) were -0.453 and -0.346, respectively. As to Actinohivin (Actinomycete K97), the “glycan array binding signal (z-score)” value in the experiment with Neu5Ac(a2-3)Gal(b1-4)Glc was 0.053; in [3] it was -0.02. As to “SiiE (Salmonella typhimurium), A0A0H3NVH0”, the “glycan array binding signal (z-score)” value turned out to be 2.39 with Neu5Ac(a2-3)Gal(b1-4)Glc and 0.224 in experiment [2].

Take “SpGH101 (Streptococcus pneumoniae), Q8DR60”: the “glycan array binding signal (z-score)” value in [4] turned out to be 1.68. In the case of MIC3-MAR5 (Eimeria tenella), B6VCV4, the “glycan array binding signal (z-score)” value was determined as 0.92 in experiment [5] and 2.08 in experiment [6]. With Epa22, the “glycan array binding signal (z-score)” value is 0.352 in [7] and 0.118 in [3]. On to “AgI/II Vhelical-GFP (Streptococcus mutans)”, for which the “glycan array binding signal (z-score)” value in experiment [8] and in [3] was -0.178 each time. On to Wza (Escherichia coli), P0A930, for which the “glycan array binding signal (z-score)” value in [4] was determined as 1.12. On to AgI/IIC123-GFP (Streptococcus mutans), for which the “glycan array binding signal (z-score)” value in experiment [9] was found to be 0.09.
